Source: PubChem (NMMLSC)
Compounds with a hit are over-represented: about 2.5% of the library has one in this group of screens.
MEKK2 WT-MEK5: raises or lowers MEK5 binding to wildtype human MEKK2 PB1 domain. Q9Y2U5. bead flow cytometry, Alexa488-MEK5 binding to MEKK2 WT; actives lie on both sides. binding response (% of control), % at 10 µM. 1.1% of 290,000 active. AID 1531; in the data active = binding response below about 67% or above about 130%
MEKK2 mut-MEK5: signal of MEK5 binding to mutant human MEKK2 PB1 domain | 0.35% of 290,000 active | percent response, % at 10 µM | AID 1530 | bead flow cytometry, Alexa488-MEK5 binding to MEKK2 mutant; in the data active = percent response above about 24%, passing the limit was not always enough
MEKK3 PB1 HTS: modulators (inhibitors or enhancers) of MEK5 binding to human MEKK3 PB1 domain; AID 1529; Q99759; bead-based flow cytometry, Alexa488-MEK5 binding to MEKK3; actives lie on both sides; 0 = blocked by unlabeled MEK5, 100 = vehicle; binding response (% of control), % at 10 µM; 1.4% of 290,000 active;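 active = binding response more than 3 SD above or below the average of its plate-row segment, actives on both sides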;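 also: Alexa488 bead fluorescence after subtracting the streptavidin-only scavenger bead signal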
GRK2 aptamer HTS: inhibitors of human GRK2 displacing RNA aptamer. bead flow cytometry, FAM-aptamer displacement from GRK2. 0.59% of 330,000 active. AID 488847. P25098. inhibition of aptamer binding, % at 10 µM;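 active = inhibition of aptamer binding above 40%, roughly 3 SD of noise, on plates passing a quality check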;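 also: median bead fluorescence of bound FAM aptamer so fluorescent compounds give negative values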
Target sequence (P25098 whole entry, looked up): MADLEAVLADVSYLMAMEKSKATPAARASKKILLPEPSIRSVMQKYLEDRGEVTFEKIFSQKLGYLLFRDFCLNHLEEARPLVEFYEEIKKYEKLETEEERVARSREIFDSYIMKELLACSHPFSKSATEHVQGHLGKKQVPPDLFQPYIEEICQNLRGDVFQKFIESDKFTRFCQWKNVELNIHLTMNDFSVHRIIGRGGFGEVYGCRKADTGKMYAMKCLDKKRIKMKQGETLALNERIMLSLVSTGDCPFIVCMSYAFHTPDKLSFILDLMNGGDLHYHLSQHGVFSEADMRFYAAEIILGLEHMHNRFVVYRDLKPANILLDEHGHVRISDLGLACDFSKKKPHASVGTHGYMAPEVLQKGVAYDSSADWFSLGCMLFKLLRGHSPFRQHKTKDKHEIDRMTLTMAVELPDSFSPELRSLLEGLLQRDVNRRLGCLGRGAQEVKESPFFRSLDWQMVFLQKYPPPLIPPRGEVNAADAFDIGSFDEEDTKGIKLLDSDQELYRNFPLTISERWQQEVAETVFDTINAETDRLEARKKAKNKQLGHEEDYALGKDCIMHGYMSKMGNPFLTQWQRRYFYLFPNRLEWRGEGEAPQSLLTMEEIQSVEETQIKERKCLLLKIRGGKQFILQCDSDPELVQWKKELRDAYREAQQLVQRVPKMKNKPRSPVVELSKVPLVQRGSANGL
The depositor's hits bear a star; . = no result shown; ! = repeats disagree; [ ] = another dose, or the depositor's remark.

SMILES	MEKK2 WT-MEK5	MEKK2 mut-MEK5	MEKK3 PB1 HTS	GRK2 aptamer HTS
Oc1ccccc1-c1nc2c3ccccc3c3ccccc3c2[nH]1	-12*	27	107	3
CC(C)OCCCN1CN(S(=O)(=O)c2cccs2)c2nc3ccccc3nc21	99	1	102	0
CC(C)NCC(=O)Nc1c2c(nc3ccccc13)CCC2	104	6	108	0
Cc1ccc(NC(=S)N/N=C/c2c(C)[nH]c3ccccc23)cc1	38*	50	110	0
CCOc1ccc(NC(=O)CN(C)C(=O)CC2CCCC2)cc1OCC	.	.	.	0
COc1cccc2c(O)c(-c3ccccc3)c(=O)[nH]c12	.	.	.	1
NC(N)=N/N=C/c1ccc(OCc2ccccc2)c(OCc2ccccc2)c1	302*	116*	89	0
O=Cc1coc2c(ccc3ccccc32)c1=O	101	-2	102	80*
COc1ccc(NC(=S)N(CCCN2CCCC2)Cc2cccn2Cc2ccc(Cl)cc2)cc1Cl	293*	161*	115	0
CC(=O)c1ccc(OCC(O)CN2CCN(CCN3C(=O)c4cccc5cccc(c45)C3=O)CC2)cc1 (stereo not drawn)	105	1	102	2
Cc1ccc(NC(=O)CN(C)C(=O)c2cc(-c3ccco3)nc3ccccc23)cc1	.	.	.	83*
CCS(=O)(=O)C1=NN2C(=N)/C(=C\c3ccc(OS(=O)(=O)c4ccccc4)c(OC)c3)C(=O)N=C2S1	92	-6	98	41*
Cc1ccc(S(=O)(=O)N2c3ccccc3CC2C)cc1 (stereo not drawn)	98	-5	100	3
Fc1ccc(N2CCN(c3ncnc4c3nnn4Cc3ccccc3Cl)CC2)cc1	89	-3	71*[inhibitor]	0
Cc1c(C#N)c2ccccc2n1CC(=O)N1CCCC1	107	14	105	2
OC(COc1ccc(Br)cc1)CN1CCC(Cc2ccccc2)CC1 (stereo not drawn)	135*	17	103	1
C=CCn1c(SCC(=O)Nc2cc3oc4ccccc4c3cc2OC)nnc1-c1cnccn1	140*	11	110	1
O=C(CC1SC(N2CCCCC2)=NC1=O)Nc1ccc(C(=O)NCc2ccccc2)cc1 (stereo not drawn)	.	.	.	0
CCCN1CCN(C(=O)C2CCN(c3nnc(C)c4c(C)n(-c5ccc(C)cc5)nc34)CC2)CC1	109	134*	113	0
Cc1ccn2c(C=O)c(-c3ccc(F)cc3)c(C=O)c2c1	-3.0*	13	93	0
COC(=O)c1sccc1NC(=O)CSc1nnnn1-c1ccccc1F	99	-1	101	3
CC(=O)c1cccc(Nc2cc(C)nc3ccccc23)c1	95	-13	95	0
O=C(N/C(=C\c1cccs1)C(=O)N1CCOCC1)c1ccco1	96	-3	100	13
CCn1nc(C)c(CN2CCC(C(=O)Nc3cccc(-c4cccc(F)c4)c3)CC2)c1C	136*	25*	106	0
COc1ccccc1C(=O)NC(=S)Nc1cc(C(=O)O)ccc1C	93	-12	103	0
SMILES	MEKK2 WT-MEK5	MEKK2 mut-MEK5	MEKK3 PB1 HTS	GRK2 aptamer HTS
CC(=O)c1cccc(NS(=O)(=O)c2ccc(N/C=C\C(=O)c3ccc(C)cc3)cc2)c1	99	-5	102	1
Cc1cc(NC(=O)Cn2ccc([N+](=O)[O-])n2)no1	98	-1	95	1
CCC(C)(C)NC(=O)C1CCN(S(=O)(=O)c2cccs2)CC1	296*	81*	93	.
CN1C/C(=C\c2ccc(N3CCOCC3)cc2)C(=O)/C(=C/c2ccc(N3CCOCC3)cc2)C1	81	-4	89	4
CC1Cc2cc(S(=O)(=O)N3CCC(C(N)=O)CC3)ccc2N1C(=O)C1CC1 (stereo not drawn)	0.0*[inhibitor]	-17	2.0*[inhibitor]	3
Cc1cccc2cc3c(N)c(C(=O)N4CCc5ccccc54)sc3nc12	30*	23	122	1
CCCCn1c(N)c(N(CC(C)C)C(=O)c2cc3c(s2)CCC3)c(=O)[nH]c1=O	.	.	.	1
FC(F)(F)c1nc2ccccc2n2c(-c3ccc(Cl)cc3Cl)nnc12	107	17	108	2
Cc1sc(NC(=O)c2cc3ccccc3oc2=O)c(C(=O)OC(C)C)c1-c1ccccc1	103	2	97	0
CN(C)CCCN(C(=O)CCc1ccccc1)c1nc2c(F)cccc2s1	118	-1	98	0
CC1CCCCN1C(=O)C(=O)c1cn(CC(=O)N2CCCCCC2)c2ccccc12 (stereo not drawn)	79	-7	96	35
CC1CCC(C(C)C)C(OC(=O)Cn2c(-c3ccc(Br)cc3)[n+](C)c3ccccc32)C1 (stereo not drawn)	147*!	11	97	0
CC1CN(c2nc3ccccc3nc2C(C#N)C(=O)OC2CCCCC2)CC(C)O1 (stereo not drawn)	82	-5	91	7
O=C(c1ccccc1)N1CCCc2ccccc21	98	1	98	0
CC1=C/C(=C\c2ccc(Br)o2)C(=O)O1	114	0	99	96*
CCC(=O)c1cn(CC(=O)Nc2ccccc2F)c2ccccc12	100	0	100	3
Cc1cc(-c2csc(NCc3ccccc3)n2)c(C)n1C	-10*	1	84	.
CCNC(=S)N(CCc1cccc(C)c1)Cc1cc2cc(OC)c(OC)cc2[nH]c1=O	89	-3	86	7
CC(C)(C)N=C1C([N+](=O)[O-])=CC=C2C1=NC1(CCCCC1)N2O	107	4	104	1
CCC1CCCCN1CCCNC(=O)CS(=O)(=O)Cc1nc(-c2cccc(OC)c2)oc1C (stereo not drawn)	140*	17	109	0
Cc1ccc(CNC(=O)Cn2cccc2C(=O)c2ccccc2C)cc1	-1.0*	5	102	1
Cc1ccccc1C(=O)NCC(=O)OC(C)C(=O)Nc1ccnn1C(C)C (stereo not drawn)	.	.	.	4
Cc1csc(NC(=O)c2cccc([N+](=O)[O-])c2C(=O)O)n1	102	2	104	2
C=C(C)C(=O)Nc1cccc(C2=NOC3(C2)C[C@H](C(N)=O)N(C(=O)CC)C3)c1 (stereo partly drawn)	91	8	95	72*
COc1ccc(/C=C/C(=O)Nc2cccc(C(C)=O)c2)cc1	101	-2	102	88*
